Measurements published in PubChem BioAssay AID1379 (National Center for Advancing Translational Sciences (NCATS), 2008).
Hit rate of the full screen: of about 200,000 compounds, about 560 (0.28%) were called active. The sample as a whole holds a higher share of actives than the screen did. Unmarked numbers belong to inactive results. The call rests on the fitted dose curve; in most records, active means well fitted inhibition curve with a large enough effect; inconclusive means small, poorly fitted or top-dose-only effect; inactive means flat fitted curve, though single readings scatter.

Target: Luciferin 4-monooxygenase (Photuris pensylvanica) (UniProt Q27757)
Assay: Counterscreen for Luciferase (Kinase-Glo TM) Inhibition; further: nearly all actives have a fitted effect of over 60% in size
Details: ATP luminescence, 8 min; series mostly up to 38.3 µM; activity change, negative = inhibition: at the top concentration
Experimental: NCGC Assay Overview: NIH Molecular Libraries Screening Centers Network [MLSCN] NIH Chemical Genomics Center [NCGC] MLSCN Grant: None Luciferase (Kinase-Glo, Promega Corporation) was assayed for its ability to generate light using ATP and luciferin as substrates. The ATP concentration in the assay (10 uM) was within the linear range of enzyme activity for the assay conditions used.
NCGC Assay Protocol Summary: Four uL of substrate mix (final concentration, 50 mM imidazole pH 7.2, 50 mM KCl, 7 mM MgCl2, 10 uM ATP, 0.01% Tween 20, 0.05% BSA) was dispensed into white 1536 well plates. Twenty-three nL of compound was delivered by a pin tool and 2 uL of luciferase detection mix (Kinase-Glo, Promega)) was added. Following 8-minute incubation at ambient temperature, luminescence was measured by a ViewLux (Perkin Elmer) at 5 seconds exposure/plate.
On the % scale 0 is the no-effect control and ±100 the full control effect; potency means the concentration at half of the fitted maximal effect.

SMILES | activity change, negative = inhibition | Potency
CCOc1cc(NC(=O)c2ccccn2)c(OCC)cc1NC(=O)c1ccc(OC)cc1 | -0.562% | –
COc1ccc(-c2csc(Nc3ccccn3)n2)cc1 | -10.1% | –
COc1ccc2c(c1)O[C@@H](c1ccc3c(c1)OCO3)[C@H](OC(=O)NCCc1ccc(OC)c(OC)c1)C2=O | 0.102% | –
C=CC(C1=CC(=O)C=CC1=O)c1ccc(O)cc1 (stereo not given) | 0.217% | –
COc1ccc(C2=Nc3cc(C)ccc3OC2)cc1 | – | 8.91 µM (active)
CCN(CC)c1ccc(C(=O)N/N=C/c2ccc(N3CCOCC3)cc2)cc1 | 0.996% | –
CC/C=C\C/C=C\C/C=C\C/C=C\C/C=C\C/C=C\CCC(=O)NCCc1ccc(O)c(O)c1 | inactive | –
COc1ccccc1C(=O)NNC(=O)c1ccc(NC(=O)c2ccccc2)cc1 | 2.71% | –
Cc1ccc(C(=O)CNc2ccc(F)cc2)cc1 | 0.448% | –
COc1cccc([C@@H]2Oc3ccc(Br)cc3C(=O)[C@H]2OC(=O)NCc2ccc3c(c2)OCO3)c1 | 0.893% | –
COc1ccc(-c2nc(-c3ccccc3)oc2Nc2ccc3ccccc3c2)cc1 | 0.504% | –
CCCCC/C=C\C[C@H](O)/C=C/C=C/C=C/[C@@H](O)CCCC(=O)O | -1.4% | –
CCCCCCCC/C=C\CCCCCCCC(=O)NCC(=O)O | -1.33% | –
Brc1ccc2nc(N3CCCC3)sc2c1 | -10.5% | –
Cc1nonc1C(=O)N/N=C/c1ccc(O)cc1 | – | 5.01 µM (active)
Brc1ccc(C2=NCCC(c3ccccc3)O2)cc1 (stereo not given) | 3.23% [at 39.9 µM] | –
c1ccc2[nH]c(-c3nc4ccccc4[nH]3)nc2c1 | – | 11.2 µM (active)
COC(=O)CC1c2ccccc2C(Cc2ccc(OC)cc2)=C(C)N1C(=O)OC (stereo not given) | -5.96% [at 7.66 µM] | –
C/C=C(\C)C(=O)OC1C(OC(=O)C2(C)OC2C)c2cc3ccc(=O)oc3cc2OC1(C)C (stereo not given) | 0.763% | –
CCCCC[C@H](O)/C=C/[C@@H]1[C@@H](CC(=O)CCC(=O)O)[C@@H](O)C[C@H]1O | 0.788% | –
COC1(C2=NCCN2)COc2ccccc2O1 (stereo not given) | -1.93% | –
COc1cc(SC)ccc1C(=O)Nc1nc(C)cs1 | – | 11.2 µM (active)
Cn1c(=O)n(C)c2cc(C(=O)Nc3ccc4c(c3)OCO4)ccc21 | 0.19% | –
COC(=O)c1ccc(NCC(=O)c2ccccc2)cc1 | – | 10 µM (active)
CCN1C(=O)N[C@@H](c2ccccc2)C(C(=O)OC)=C1C | -0.704% [at 7.66 µM] | –

SMILES | activity change, negative = inhibition | Potency
CC(=O)/C(C)=N/O | -3.88% | –
C/C=C1\C2C=C(C)CC1(N)c1ccc(=O)[nH]c1C2 (stereo not given) | 1.02% [at 39.9 µM] | –
CCOC(=O)C1=C(C)c2ccccc2OC1C(=O)OCC (stereo not given) | 2.5% [at 39.9 µM] | –
CCCCC1=CC2=CC(=O)C(C)(OC(=O)CC)C(=O)C2=CN1CCCOC(C)C (stereo not given) | -3.21% [at 7.66 µM] | –
S=C(NCCCc1cnc[nH]1)NCCCN(Cc1ccc(Cl)c(Cl)c1)c1ccc(Br)cn1 | 2.07% [at 39.9 µM] | –
Cc1cc(C(=O)N/N=C/c2ccc(N3CCOCC3)cc2)c(C)o1 | – | 11.2 µM (active)
Cc1ccnc(NC(=O)c2ccc(NC(=O)c3ccco3)cc2)c1 | -2.89% | –
COc1cccc(OC)c1C(=O)Nc1ccc(N2CCCCC2)cc1 | inactive | –
Cc1ccsc1C(=O)OCC(=O)c1cc(C)n(CC2CCCO2)c1C (stereo not given) | – | 12.6 µM (active)
O=c1oc2ccccc2cc1-c1csc(Nc2ccc(O)cc2)n1 | -5.88% | –
OC[C@H]1O[C@@H](n2cnc3c(NC4CCCC4)ncnc32)[C@H](O)[C@H]1O | -4.96% | –
C=C(C(C)=O)C(O)c1cccs1 (stereo not given) | inactive | –
COc1ccc(-c2nc3c(c4c2C[C@H](c2ccccc2)OC4)CN(C(=O)c2cccnc2)CC3)c(C)c1 | -3.92% [at 7.66 µM] | –
OCCNc1nc2ccccc2[nH]1 | -0.325% | –
NNc1nnc(NN)c2ccccc12 | -1.53% [at 39.9 µM] | –
CCn1c(/C=N/NC(=O)c2ccc(OC)cc2)nc2ccccc21 | -1.47% | –
COC(=O)C1=C(C(=O)OC)[C@@H]2N(C)c3ccccc3[C@@]23C[C@@H](C(=O)OC)N(C(=O)c2ccco2)C3=N1 | -2.48% [at 7.66 µM] | –
O=C(Oc1ccc(-c2nc(-c3ccccn3)no2)cc1)c1ccccc1 | – | 4.47 µM (active)
COC(C)C(C(=O)OCC1=CCN2CC[C@H](O)[C@@H]12)C(C)C (stereo not given in full) | 0.48% | –
COc1ccc(/C=N/NC(=O)c2ccccc2)cc1OS(=O)(=O)c1ccccc1 | -0.772% | –
Cc1ccc(N2CCN(C3=NC(=O)/C(=C\c4cccs4)S3)CC2)cc1 | 6.68% | –
c1c2c(cc3sc(N4CCCCC4)nc13)OCCO2 | – | 12.6 µM (active)
CN(c1ccc2nc3ccccc3c(=O)n2n1)C1CCCCC1 | – | 6.31 µM (active)
COC(=O)CCCC1=CC2=CC(=O)C(C)(OC(=O)c3cccs3)C(=O)C2=CN1c1cccc(C#N)c1 (stereo not given) | 0.0108% [at 7.66 µM] | –
COc1ccc(C(=O)/C=C/Nc2ccccn2)cc1 | – | 11.2 µM (active)

SMILES | activity change, negative = inhibition | Potency
COc1cccc(CC(=O)N2CCc3nc(COc4ccccc4)c4c(c3C2)CO[C@@H](C)C4)c1 | -3.82% [at 7.66 µM] | –
COc1cc(SC)ccc1C(=O)Nc1cc(C)ccn1 | -13.8% | –
COc1ccccc1N=Cc1c(O)c2ccccc2oc1=O | – | 14.1 µM (active)
COC(=O)C1=C(C(=O)OC)[C@@H]2N(C)c3ccccc3[C@@]23C[C@@H](C(=O)OC)N(C(C)=O)C3=N1 | 0.685% [at 7.66 µM] | –
Cc1ccnc(NC(=O)c2ccoc2C)c1 | – | 6.31 µM (active)
COC(=O)CCCC1=CC2=CC(=O)C(C)(OC(=O)c3cccs3)C(=O)C2=CN1CC1CC1 (stereo not given) | -3.89% [at 7.66 µM] | –
COc1ccc(C(=O)NC(=S)Nc2ccc(N3CCCC3)cc2)cc1OC | inactive | –
Cc1ccc(CC2(O)CCN(CCOc3ccc(O)cc3)CC2)cc1 | -0.52% [at 39.9 µM] | –
CC[C@@]12C=C(/C=C/c3ccccc3)[C@](CC)(C1)[C@H](c1ccccc1)CC2=O | 0.444% | –
CC[C@H](C)[C@@H](NC(=O)O[C@@H]1C(=O)c2cc(OC)ccc2O[C@H]1c1cccc(OC)c1)C(=O)OC | 4.76% | –
COc1cc(/C=N/NC(=O)c2ccccc2)ccc1OS(=O)(=O)c1ccccc1 | -4.13% | –
CCOC(=O)C(C)Sc1nc2ccccc2c(=O)n1CC1CCCCC1 (stereo not given) | -1.71% | –
CCCCC/C=C\CC1OC1CCCCCCCC(=O)O (stereo not given) | 0.471% | –
O=C1OCCN1C(=O)[C@H]1[C@H](c2ccc(Cl)cc2)C(c2cccc(Cl)c2)=NN1c1ccc(Br)cc1 | 2.51% [at 39.9 µM] | –
Cc1ccc(-c2nc3ccccc3[nH]2)cc1NC(=O)c1sc2ccccc2c1Cl | -4.49% | –
C=CCn1c(C)cc(C2=NNC(=NCC)SC2)c1C | – | 7.94 µM (active)
O=C(O)CCC(=O)O | 0.673% [at 39.9 µM] | –
CCN1C(=O)N[C@@H](c2ccccc2)[C@H](C(C)=O)[C@H]1C | -7.74% [at 7.66 µM] | –
COC(=O)CCCC1=CC2=C(c3ccccc3)C(=O)C(C)(OC(=O)C3CCCC3)C(=O)C2=CN1c1ccc(OC)cc1 (stereo not given) | -10.4% [at 7.66 µM] | –
C=CCSc1nc2ccccc2[nH]1 | -7.25% | –
CCOC(=O)C1=NO[C@@]2(C=C(Br)C(=O)[C@H]3O[C@H]32)C1 | 1.87% | –
COc1cccc(/C=N/NC(=O)c2[nH]nc3c2CCc2ccccc2-3)c1O | -1.04% | –
C[C@H]1Cc2c(COc3ccccc3)nc3c(c2CO1)CN(C(=O)Nc1cccc(C#N)c1)CC3 | -0.91% [at 7.66 µM] | –
Nc1ncc(-c2cc3ccccc3oc2=O)s1 | – | 11.2 µM (active)
COC(=O)C/C=C/[C@@H](C)[C@H](NC(=O)OCC(Cl)(Cl)Cl)c1ccccc1 | -1.07% | –

SMILES | activity change, negative = inhibition | Potency
COC(=O)C1=C(C(=O)OC)[C@@H]2N(C)c3ccccc3[C@@]23C[C@@H](C(=O)OC)N(S(=O)(=O)c2cccs2)C3=N1 | -6.85% [at 7.66 µM] | –
COc1ccccc1CNC(=O)c1ccc(SC)cc1OC | -0.807% | –
COc1ccc2nc(Nc3nc(-c4cc5ccccc5oc4=O)cs3)sc2c1 | -3.49% | –
O=C(OCc1ccc([N+](=O)[O-])cc1)c1ccccn1 | 1.98% | –
COC/C=C/C1=CC2=CC(=O)C(C)(OC(=O)CCC(=O)OC)C(=O)C2=CO1 (stereo not given) | -2.02% | –
COC(=O)CCCC1=CC2=CC(=O)C(C)(OC(=O)c3cccs3)C(=O)C2=CN1CC(C)C (stereo not given) | -3.18% [at 7.66 µM] | –
CC(=NCc1ccco1)C1=C(O)c2ccccc2C1=O | -1.04% | –
COc1ccc(-c2nc3c(c4c2C[C@H](c2ccccc2)OC4)CN(C(=O)C2CC2)CC3)c(C)c1 | -7.98% [at 7.66 µM] | –
COCCN1C=C2C(=O)C(C)(OC(=O)C3CCCC3)C(=O)C=C2C=C1c1ccsc1 (stereo not given) | -8.74% [at 7.66 µM] | –
OC[C@H]1O[C@@H](n2cnc3c(N[C@H]4CC5CCC4C5)ncnc32)[C@H](O)[C@@H]1O (stereo not given in full) | -1.73% | –
Cc1cc2oc(=O)cc(-c3ccccc3)c2c(C)c1-c1ccc(OC(F)(F)F)cc1 | 2.9% [at 39.9 µM] | –
COCOc1cc(OC)ccc1C(=O)/C=C/c1ccc([N+](=O)[O-])cc1 | -1.04% | –
O=c1c2ccccc2nc2n1C1(CCCCC1)Cc1ccccc1-2 | -4.12% | –
COc1ccc(Br)cc1C(=O)NC(=S)Nc1cc(-c2nc3ccccc3[nH]2)ccc1C | -2.2% | –
CCc1ccc(-c2cc(C(=O)NCc3ccco3)c3ccccc3n2)s1 | -13.6% | –
CC1(OC(=O)CCc2ccccc2)C(=O)C=C2C=C(c3ccc(C#N)cc3)N(CCc3ccccn3)C=C2C1=O (stereo not given) | -6.83% [at 7.66 µM] | –
COc1cc(NC(=O)c2ccc3c(c2)OCO3)ccc1NC(=O)c1cccs1 | -5.78% | –
CC(=C/c1ccccc1)/C=N/NC(=O)c1cc(C)oc1C | -23.6% | –
O=C1CCC[C@@H]2CC(N3CCCCC3)C[C@@H]3CCN1[C@H]23 (stereo not given in full) | 3.14% [at 39.9 µM] | –
COC(=O)c1ccc(NCC(=O)N2CCCCCC2)cc1 | 0.973% | –
C=CCN1C=C2C(=O)C(C)(OC(=O)CCc3ccccc3)C(=O)C=C2C=C1c1ccc(C#N)cc1 (stereo not given) | -4.17% [at 7.66 µM] | –
CCc1ccc(/C=C2\SC(N3CCOCC3)=NC2=O)cc1 | 0.0153% | –
C=CC1=C2C=C(C3CC3)N(C(CO)CO)C=C2C(=O)C(C)(OC(=O)c2ccco2)C1=O (stereo not given) | -0.389% [at 7.66 µM] | –
Cc1occc1C(=O)Nc1cccc(Cn2cccn2)c1 | -12.9% | –
CC(=O)CC(c1ccccc1)C1C(=O)Oc2ccccc2C1=O (stereo not given) | 3.02% [at 39.9 µM] | –
